Laboratory results published in the supplement of paper PMC3484114.
± gives the standard deviation.

The compounds below were run on OVCAR-3-derived ovarian cancer stem-like cells (spheroids) (assay: cell growth relative to untreated control; higher = more growth (less inhibition)). Conditions: 2.29 µM; 96 h.
In short: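 Viability of stem-like cells from OVCAR-3 spheroids was assessed with TOX8 resazurin fluorescence at ex 560/em 590 nm. The cells had been trypsin-dissociated, seeded at 50,000 cells/mL in stem cell medium in ultra-low attachment 96-well plates and preincubated 24 h, then treated with compounds at 2.29 uM for 96 h at 37°C, 5% CO2, in 4 replicate wells, with fluorescence read after 4 h. Results were converted to percent growth against untreated wells after blank subtraction and Grubbs outlier removal.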
`Nc1ncnc2c([C@@H]3O[C@H](CO)[C@@H](O)[C@H]3O)c[nH]c12` was tested, and the cell growth was 127 ± 35%.
Compound `Cc1ccccc1NC(=O)C(=O)C(c1cnc2ccc([N+](=O)[O-])cc2n1)[N+](=O)[O-]` (centres undefined) has a cell growth of 112 ± 25%.
`O=C1Cc2c([nH]c3ccc(Br)cc23)-c2ccccc2N1` gave a cell growth of 109 ± 9.9%.
`CC1=C\C(O)CC(=O)Cc2nc(co2)C(=O)N2CCC=C2C(=O)OC(C(C)C)C(C)/C=C/C(=O)NC/C=C\1.CCC1NC(=O)C(NC(=O)c2ncccc2O)C(C)OC(=O)C(c2ccccc2)NC(=O)C2CC(=O)CCN2C(=O)C(Cc2ccc(N(C)C)cc2)N(C)C(=O)C2CCCN2C1=O` (centres undefined) was tested, and the cell growth was 80.8 ± 20%.
In the case of `CC(C)N.CC(C)N.[Cl-].[Cl-].[OH-].[OH-].[Pt]`, the cell growth is reported as 65.4 ± 57%.
Work on `CCCCCCCCCCCCC(O)C(=O)O` (centres undefined) yielded a cell growth of 115 ± 19%.
Work on `COC1CN(C)C(=Nc2cccc3ccccc23)S1` (centres undefined) yielded a cell growth of 130 ± 21%.
Compound `COc1cccc2c1C(=O)c1c(O)c3c(c(O)c1C2=O)C[C@@](O)(C(C)=O)C[C@@H]3O[C@@H]1C[C@@H](N(C)C)[C@@H](O)[C@@H](C)O1` has a cell growth of 26.5 ± 25%.
Work on `O=C1Oc2ccccc2C1C/C(=N\Nc1ccccc1)c1ccccc1O` (centres undefined) yielded a cell growth of 158 ± 100%.
Work on `BrC(/C=N/Nc1nnc(-c2ccccc2)c(-c2ccccc2)n1)C(Br)c1ccccc1` (centres undefined) yielded a cell growth of 93.9 ± 17%.
For `CCCCn1c2c(n(CCCC)c1=S)-c1c(n(CCCC)c(=S)n1CCCC)SSSS2`, the cell growth was 27.2 ± 5.8%.
Compound `COC(=O)C1CCC(=O)N1C(c1ccc(OC)cc1)c1cc(OC)c(OC)c(OC)c1` (centres undefined) has a cell growth of 18.5 ± 9.1%.
With `COc1c(O[C@@H]2O[C@H](CO)[C@@H](O)[C@H](O)[C@H]2O)cc2c(c1OC)-c1ccc(OC)c(=O)cc1[C@@H](NC(C)=O)CC2` the cell growth was 119 ± 20%.
Work on `Cn1cnc([N+](=O)[O-])c1Sc1nnc(-c2cccnc2)n1C` yielded a cell growth of 151 ± 61%.
`C=C1C(=O)OC2C1CC1OC2C(C)CCC/C(C)=C\CCC1(C)O` (centres undefined) gave a cell growth of 115 ± 10%.
Work on `Cc1ccc(C)c2c(N=Nc3ccccc3[N+](=O)[O-])c(O)[nH]c12` yielded a cell growth of 138 ± 41%.
`CC(=O)c1sc2[n+](c1C)C(=O)/C(=C\c1ccccc1Cl)S2` showed a cell growth of 99.4 ± 17%.
Compound `CCN(CC)CCCC(C)NC(=O)c1ccc2c(c1)C(=O)c1ccccc1C2=O` (centres undefined) has a cell growth of 35.6 ± 15%.
With `CC(=O)OC[C@H]1O[C@@H](NC(=O)N(CCCl)N=O)[C@H](OC(C)=O)[C@@H](OC(C)=O)[C@@H]1OC(C)=O` the cell growth was 115 ± 15%.
`Nc1ccc(OCCCc2c(-c3ccccc3)nc(N)[nH]c2=O)cc1` was tested, and the cell growth was 82.7 ± 20%.
Compound `COC(=O)[C@@]12OC[C@]34[C@H]([C@@H](O)[C@@H]1O)[C@@]1(C)CC(=O)C(O)=C(C)[C@@H]1C[C@H]3OC(=O)[C@H](OC(=O)C=C(C)C)[C@@H]24` has a cell growth of 18.5 ± 3.1%.
`Clc1ccc(-c2c(C3=NCCCN3)nnn2-c2ccc(Cl)cc2)cc1` showed a cell growth of 156 ± 57%.
`COC1CC(C)C(OC)c2cc(O)cc(c2O)NC(=O)/C(C)=C/C=C\C(C)C(OC(N)=O)/C(C)=C/C(C)C1OC` (centres undefined) was tested, and the cell growth was 29 ± 4.8%.
With `CCN(CC)CCCNc1ncc(C)c2[nH]c3ccncc3c12` the cell growth was 82.7 ± 8.6%.
`CCOc1cccc(/C=N/N=C2\C(=O)Nc3c(Cl)cc(Cl)cc32)c1O` gave a cell growth of 85.4 ± 13%.
`CN(CO)c1nc(N(C)CO)nc(N(C)CO)n1` gave a cell growth of 83.5 ± 18%.
`COc1cc(/C=C(\C)c2ccc3c(c2)OCO3)cc(OC)c1OC` showed a cell growth of 162 ± 21%.
Work on `Cc1ccccc1NC(=O)C(=O)C(C#N)c1ccccc1C` (centres undefined) yielded a cell growth of 7.3 ± 3.2%.
`COC1C(O)=C2C(=O)OC(C)(O)/C=C/C=C\C=C/C=C/C(c3ccccc3)NC(=O)/C=C/C=C/C=C/C=C/C2(C)C1O` (centres undefined) showed a cell growth of 71.7 ± 31%.
`CN1C(Cl)=NS(=O)(=O)c2ccccc21` showed a cell growth of 99.9 ± 12%.
`CC(C)CC(NC(=O)OCc1ccccc1)C(=O)NC(Cc1ccccc1)C(=O)CCl` (centres undefined) showed a cell growth of 92.9 ± 35%.
Work on `O=C1Nc2c(Cl)cc(Cl)cc2C1=NN=Cc1ccco1` yielded a cell growth of 84.3 ± 20%.
`COc1ccccc1Cc1nc(-c2ccccc2)nn(C2OC(COC(C)=O)C(OC(C)=O)C(OC(C)=O)C2OC(C)=O)c1=S` (centres undefined) showed a cell growth of 97.5 ± 16%.
With `Cc1ccc(NC(=O)/C=C/c2ccccc2)c(C)c1` the cell growth was 77.2 ± 16%.
`CC1OC(CC(=O)O)CC2=C1C(=O)c1c(O)cccc1C2=O` (centres undefined) was tested, and the cell growth was 130 ± 42%.
Work on `OCC1OC(n2cnc3c(SCc4ccccc4)ncnc32)C(O)C1O` (centres undefined) yielded a cell growth of 118 ± 33%.
Compound `COc1cc2c[n+](C)c3c4cc5c(cc4ccc3c2cc1OC)OCO5` has a cell growth of 48.7 ± 21%.
`COc1ccc(O)cc1` was tested, and the cell growth was 62.6 ± 18%.
`Cc1[nH]c(=O)nc(N/N=C/c2ccc(Cl)cc2)c1C(=O)Nc1ccc(Cl)cc1` showed a cell growth of 63.1 ± 11%.
